Results taken from PubChem BioAssay (NCI).
The panel holds about 83,000 compounds, 20% with a hit somewhere; the sample as a whole holds those more often.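 96-well plates, one dose, 48 hours. Percent growth reported; active if below 10.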 Calls of active or inactive are those of the source.

tested on: MDA-MB-468 breast; test: NCI-60 one-dose screen, 48 h (100 = growth as untreated, 0 = no growth, -100 = all killed); conditions: 10 µM unless noted

SMILES | growth
C#Cc1nc(C2=C(C)C(=N\O)/C(=N/O)C2)cs1 | 82.6% (inactive)
O=C1NC(=O)c2c1c1c3ccccc3ccc1c1[nH]c3ccc(Br)cc3c21 | -12.5% (active)
CCNCc1ccncc1 | 96.9% (inactive)
COc1ccc(Cl)cc1C(=O)Nc1nc2ccc(Cl)cc2s1 | 76.7% (inactive)
COc1ccc(-c2c(-c3cc(OC)c4c(c3)OCO4)noc2N)cc1 | -2.08% (active)
CC(CN(C)C)Oc1ccc(OC(C)CN(C)C)c2c1C(=O)c1ccccc1C2=O (stereo not given) | 33.2% (inactive)
CCC(C)C1NC(=O)C(CCNCS(=O)(=O)O)NC(=O)C(NC(=O)C(CCNCS(=O)(=O)O)NC(=O)C(NC(=O)C(CCNCS(=O)(=O)O)NC(=O)CCCCC(C)C)C(C)O)CCNC(=O)C(C(C)O)NC(=O)C(CCNCS(=O)(=O)O)NC(=O)C(CCNCS(=O)(=O)O)NC(=O)C(C(C)CC)NC1=O (stereo not given) | 16% (inactive)
O=C(Nc1cccc(Cl)c1)Nc1nc2ccc(-c3cccc4ccccc34)cc2s1 | 37.6% (inactive)
O=C(CNC1CCCCC1)Nc1ccc(-c2nc3ccccc3s2)cc1 | 35.9% (inactive)
CC(C)[C@H](NC(=O)Cn1cc(C(=O)O)nn1)C(=O)O | 98.9% (inactive)
Cc1cc(=O)[nH]c(N/N=C/c2cc(Br)ccc2O)n1 | 3.37% (active)
COc1cc(-c2ccc3ncnc(NCc4ccccc4)c3c2)cnc1OC | 15.8% (inactive)
Cn1c2ccccc2c2c3c(c4c5ccccc5n(C)c4c21)C(=O)OC3 | 101% (inactive)
CN1CCN(CCCn2c3c(sc4ncccc43)c(=O)n3nnc(-c4ccccc4)c23)CC1 | 98.6% (inactive)
COc1cc(NC2=C(Cl)C(=O)c3nc(C)ccc3C2=O)cc(OC)c1 | -78.5% (active)
Fc1ccc2nc3c(cc2c1)CSc1nnc(-c2ccc[nH]c2=S)n1N3 | 105% (inactive)
N#CC1=C(N)Oc2ccc3ccccc3c2C1c1ccccc1 (stereo not given) | 12.7% (inactive)
CNC(=S)Sc1ccc([N+](=O)[O-])cc1[N+](=O)[O-] | 35.6% (inactive)
COc1ccc2oc(=O)cc(Cn3cc(Cn4cnc5c4c(=O)n(C)c(=O)n5C)nn3)c2c1 | 101% (inactive)
COc1ccc(/C=N\Nc2ccc([N+](=O)[O-])cn2)cc1OC | 79.1% (inactive)

SMILES | growth
CC1=NN(C(=O)c2nn(-c3ccc(Cl)cc3)cc2O)C(=O)C1 | 54.6% (inactive)
C[C@]12C[C@H]1CC[C@]1(C)[C@@H]2CC[C@@]23C[C@H](CC[C@H]21)[C@@](O)(CO)C3 | 82.3% (inactive)
Cc1nnc(-c2ccc3c(c2)nc(/C=C/c2ccccc2)n3C2CCCCC2)o1 | 91.3% (inactive)
Cc1nc2sc(C(=O)Nc3ccc(Br)cc3)c(N)c2cc1C(O)c1ccccc1 (stereo not given) | 12.7% (inactive)
COc1ccc(-c2n[nH]c(=O)c3nc(NC(=S)Nc4ccc(Oc5ccccc5)cc4)sc23)cc1 | 98% (inactive)
CNC(=O)c1cc(N2CCc3cc(NC(=O)Nc4ccc(N5CCOCC5)c(C(F)(F)F)c4)ccc32)ccn1 | 49.6% (inactive)
CC1=CC(=NC(=O)CBr)C=C/C1=N\S(=O)(=O)c1ccccc1 | 66% (inactive)
Cn1cccc1-c1nc2c3c(ccc2[nH]1)C(=O)c1ccccc1C3=O | 10.9% (inactive)
CN(C)C(=O)C1=NC(CO)C(=O)N(c2ccc(Cl)cc2)N1 (stereo not given) | 95.2% (inactive)
CC1(C)N=C(N)N=C(N)N1c1cccc(CCCCc2ccccc2)c1 | -57.7% (active)
COc1cc(NC(=O)CSc2nc3ccc(C)cc3c(=O)n2-c2ccccc2)cc(OC)c1OC | 69.8% (inactive)
COc1cccc(C(=O)NNc2nc(N3CCN(C4CCCCC4)CC3)nc(N3CCN(C(c4ccccc4)c4ccccc4)CC3)n2)c1 | 13.6% (inactive)
CC(C(C(=O)N1CCCCC1)N1CCCCC1)N1CCCCC1 (stereo not given) | 115% (inactive)
O=C(CC(=O)c1ccccc1F)Nc1ccc([N+](=O)[O-])cc1 | 90.9% (inactive)
CCOC(=O)C1=C(Nc2ccc(Br)cc2)C(=O)N(CC)C1 | 101% (inactive)
CC(C)N=C(N/C(N)=N/c1nc2ccccc2s1)NC(C)C | 66.4% (inactive)
NCCCCCCNc1cc(-c2cccc(OC(F)(F)F)c2)nc2ccc(N3CCCC3)cc12 | -87.9% (active)
CC(C)NC[C@@H](C(=O)N1CCN(c2ncnc3c2[C@H](C)C[C@H]3O)CC1)c1ccc(Cl)cc1 | -18.7% (active)
COc1ccc2c(c1)NC1=C(C(=O)OC1)C2c1cc(OC)c2c(c1)OCO2 (stereo not given) | -5.15% (active)
C=C1C(=O)O[C@H]2[C@H]1CC/C(COC(=O)c1cn(C)c3ccccc13)=C\CC[C@@]1(C)O[C@@H]21 | -66.4% (active)
